The text below walks through data of PubChem BioAssay AID720519 (National Center for Advancing Translational Sciences (NCATS), 2013).

Results filed as inconclusive are left out. Unmarked numbers belong to inactive results. Active and inactive are the calls of the source. The call rests on the fitted dose curve; in most records, active means well fitted activation curve with a large enough effect; inconclusive means small, poorly fitted or top-dose-only effect; inactive means flat fitted curve, though single readings scatter.
Potency means the concentration at half of the fitted maximal effect.

The experiment in a line: qHTS for Inhibitors of Cell Surface uPA Generation: Confirmatory Assay for Cherry-picked Compounds. On inhibition: 0% is about no effect. As to conditions: cell surface uPA activity generation, qHTS confirmation; series mostly up to 115 µM; inhibition: at the top concentration. From the text: The overall objective of this project is to perform a quantitative high throughput screen (qHTS) to identify novel compounds that inhibit the generation of cell surface urokinase activity. The urokinase plasminogen activator (uPA) is one of the two primary endogenous systems that mediate plasminogen activation into plasmin. Members of this system, including uPA and its receptor (uPAR), are overexpressed in several malignant tumors. This system plays a major role in adhesion, migration, invasion and metastasis of cancer cells. Small molecule inhibitors of the uPA system will serve as probes to understand the molecular mechanisms of the uPA cascade and better understanding the micro-environmental circumstances that facilitate the activation of plasminogen by uPA, and finally may provide novel candidate agents for anticancer drug therapy.
[…] […] Upon inhibition of the uPA activation cascade, the subsequent cell surface uPA activity-dependent translocation of LF into the cytoplasm is inhibited. ATP-Lite is used to measure intracellular ATP concentrations (measure cell viability) which remain increased if LF entry into the cytoplasm is inhibited. This validation assay was performed using a small set of cherry picked compounds. Activation of cell viability (increase in luminescence signal) due to inhibition of the cell surface uPA generation is the desired outcome of this assay.
NIH Chemical Genomics Center [NCGC]
NIH Molecular Libraries Probe Centers Network [MLPCN]
Assay Submitter (PI): Thomas Bugge, National Institute of Dental and Craniofacial Research, NIH
Cultured RAW 264.7 were dispensed into 1536-well clear bottom, white walled tissue culture plates at a density of 4000 cells/well and were incubated overnight (12-16 h) at 37 C in a 5% CO2 incubator. Serially diluted compounds (1:5 dilution) in 23 nl DMSO were added to cells (0.0024 uM to 3.83 uM final concentration). […] Compound and reagent-treated plates were incubated for 24 h at 37 C in a 5% CO2 incubator. Three microliter of PerkinElmer ATPlite was then added to each well and luminescence was detected using the PerkinElmer ViewLux plate reader for a 5 sec exposure.
Background: Quantitative high-throughput screening tests each substance at several concentrations.
What is called inhibition is the change of the read-out against control, counted positive when it falls. As for `Cc1nc(NC2CCCCC2)c2nnn(Cc3ccccc3Cl)c2n1`, the “inhibition” value was -0.678%.

Consider `N#Cc1cccc(NC(=O)Cn2cnc(S(=O)(=O)N3CCOCC3)c2)c1`, for which the “inhibition” value was -0.879%. On the same count and under the same terms, for `Cc1cccc(N2C(=O)c3cccc(Oc4ccc(Cl)cc4)c3C2=O)c1` the value was -1.01%; for `Cc1nc([N+](=O)[O-])cn1CCCCN1C(=O)c2ccccc2C1=O`, -1.31%.

As for `Cc1cccc(-c2nc(CS(=O)CC(=O)NCc3cccs3)c(C)o2)c1` (stereo not given), the “inhibition” value was -3.26%. As for `CCn1nc(C)c(CNC(=O)C2CCC(=O)N(CCc3ccc(OC)cc3)C2)c1C` (stereo not given), the “inhibition” value is -1.73%. Same read-out and setting: in the case of `Cc1ccc(NC(=O)C(C)S)cc1` (stereo not given) it was -3.16%; in that of `Cc1ccccc1S(=O)Cc1ccc(C(=O)N2CCN(C(=O)c3ccco3)CC2)o1` (stereo not given), -1.05%; in that of `CSCC[C@H](NC(=O)[C@H](Cc1ccccc1)n1c(=O)[nH]c2ccccc2c1=O)C(=O)N1CCC[C@@H]1C(=O)O`, -0.387%. As for `COC(=O)C1C(=O)c2c([nH]c(C(=O)OC3CCCCC3)c2C)CC1C` (stereo not given), the “inhibition” value was -0.386%. Take `Cc1nn(CC(=O)OCC(=O)NC(C)c2ccccc2)c(C)c1[N+](=O)[O-]` (stereo not given): the “inhibition” value is -1.75%. Same read-out and setting: for `O=C(NCC1CCCO1)c1ccc(NC(=O)c2ccc([N+](=O)[O-])cc2)cc1` (stereo not given) the value was -0.412%; for `COc1cccc(CN(C)C(=O)c2cc(S(=O)(=O)N3CCCC3)ccc2C)c1OC`, -1.45%; for `Nc1cc(=O)[nH]c(SCC(=O)Nc2cccc([N+](=O)[O-])c2)n1`, -1.96%. On to `Cc1ccc(Nc2cc(C)c3ccc(O)cc3n2)cc1C`, for which the Potency is 6.56 µM (active). On to `CCOc1ccc(CCNC(=O)Cc2ccc(NC3=NC4CS(=O)(=O)CC4S3)cc2)cc1OCC` (stereo not given), for which the “inhibition” value is 2.7%.

On to `CCCCNC(=O)C1CCN(S(=O)(=O)c2c(C)noc2/C=C\c2ccc(OC)cc2)CC1`, for which the “inhibition” value was -1.64%. Same read-out and setting: in the case of `CCn1c(SC(C)C(=O)NC2CCCC2)nc2cc(S(N)(=O)=O)ccc21` (stereo not given) it was 6.22%.

Consider `O=C(Nn1cnnc1)c1ccc(Cl)cc1`, for which the “inhibition” value is -0.0371%. Same read-out and setting: in the case of `CCCCNc1c(-c2ccc(-c3cccc(Cl)c3)cc2)nc2ccccn12` it was -3.49%; in that of `Cn1c(=O)c(=O)n(C)c2cc(S(=O)(=O)CCC(=O)Nc3ccc(F)cc3)ccc21`, 0.947%. Still for that read-out and setting: for `Cn1c(=O)c2c(ncn2CCO)n(C)c1=O` the value was -1.74%. On the same count and under the same terms, for `CN(C)C(=O)NC(NC(=S)Nc1ccccc1)C(Cl)(Cl)Cl` (stereo not given) the value was -2.04%. For the compound `NC(=O)CC[C@H](NC(=O)c1ccc(F)cc1)C(=O)OCC(=O)Nc1c(F)c(F)c(F)c(F)c1F`, the “inhibition” value is 0.0436%. The same measure, in the same setting: in the case of `CCc1ccc(N2CC(C(=O)Nc3ccc4c(c3)OCO4)CC2=O)cc1` (stereo not given) it was 1.98%; in that of `Cc1ccc(/C=C/C(=O)O)cc1S(=O)(=O)N1CCc2ccccc21`, -3.41%; in that of `CCn1c(CNc2ccc(F)cc2)nnc1SCC(=O)Nc1ccccc1OC`, -2.14%. As to `COc1ccc(C)cc1NC(=O)NNC(=O)C1CCC(C(C)(C)C)CC1` (stereo not given), the “inhibition” value was -3.28%.

In the case of `Brc1ccsc1/C=N/Nc1ccccc1`, the “inhibition” value was 3.17%.

Consider `CSc1ccccc1OCc1cc(C(=O)NCCCn2nc(C)cc2C)no1`, for which the “inhibition” value is -3.03%. Same read-out and setting: in the case of `CCOC(=O)c1c(C)oc2ccc(OC(=O)COc3c(F)c(F)c(F)c(F)c3F)cc12` it was -0.536%; in that of `CN(CC(=O)NCCCn1ccnc1)S(=O)(=O)c1ccc(Cl)cc1`, -0.102%.

As to `CN(CCCNC(=O)Cn1cccc1C(=O)c1ccccc1)C1CCCCC1`, the “inhibition” value was -3.4%.

In the case of `CC1CCCN(S(=O)(=O)c2cccc([N+](=O)[O-])c2)C1` (stereo not given), the “inhibition” value is 0.952%. On the same count and under the same terms, in the case of `COc1ccc(Cc2nnc(NC(=O)Nc3ccc(F)cc3)s2)cc1` it was 10.6%; in that of `COC(=O)c1ccc(N2CCN(c3ccccc3)CC2)c(NC(=O)C2CC2)c1`, -2.04%. For the compound `CCS(=O)c1scc(-c2ccc(Cl)cc2)c1C#N` (stereo not given), the “inhibition” value was -3.68%.

Take `COc1cc(/C=N/NC(=O)c2ccncc2)ccc1O`: the “inhibition” value is 1.09%. On the same count and under the same terms, in the case of `COCc1c(C(=O)Nc2nc(C)cs2)oc2ccccc12` it was -3.41%; in that of `COc1ccc(NS(=O)(=O)c2cc3c(cc2C)NC(=O)CO3)c(OC)c1`, -1.01%.
